Data published in PubChem BioAssay (EPA / NIEHS).
“And” between values parts separate entries of the source, which are not always exact repeats. Equal entries are not always repeated. The source made the active and inactive calls. The calls were made as follows: active = hit-call score of the fitted dose curve at least 0.9, where 1 is the maximum; inactive = score below 0.9.

read-out: Interleukin-1 alpha (IL1a), IL1A (gene 3552); assay: BSK_BF4T_IL1a: BioMAP Diversity Plus: BF4T Assay for Interleukin-1 alpha (IL1a) Biomarker Activity (AID 2284264); conditions: primary human bronchial epithelial cells with fibroblasts
Description: BSK_BF4T is a cell-based, multiplexed-readout assay that uses bronchial epithelial cells and dermal fibroblasts, a human vascular primary cell, with measurements taken at 24 hours after chemical dosing in a microplate: 96-well plate.BSK_BF4T_IL1a is an assay component measured in the BSK_BF4T assay. It measures IL-1a antibody related to regulation of gene expression using ELISA technology.Data from the assay component BSK_BF4T_IL1a was analyzed at the endpoint, BSK_BF4T_IL1a, in the positive analysis fitting direction relative to DMSO as the negative control and baseline of activity. Using a type of binding reporter, gain or loss-of-signal activity can be used to understand protein changes. To generalize the intended target to other relatable targets, this assay endpoint is annotated to the 'cytokine' intended target family, where the subfamily is 'interleukins'.
The levels of cell surface (or secreted, indicated by the prefix "s") biomarker endpoints were measured by ELISA. Overt cytotoxicity to cells in confluent adherent cultures (all systems other than the BT system) was assessed by measuring total protein levels using sulforhodamine B (SRB) staining in parallel cultures at the time of biomarker measurements, indicated as SRB endpoints. For proliferation assays for adherent cell types, individual cell types are cultured at sub-confluence and relative cell numbers quantified by SRB staining at time points optimized for each system (48 h: 3C and CASM3C systems; 72 h: BT and HDF3CGF systems; 96 h: SAg system). SRB was performed by staining cells with 0.1% SRB after fixation with 10% TCA and reading wells at 560 nm.Viability and proliferation of PBMC (T cells) was quantified by Alamar Blue reduction for the SAg and BT systems. For PBMC viability (referred to as PBMC Cytotoxicity within the assay endpoint names), cells were plated (75,000/well in a 96-well plate) and then chemical samples added for 1 h before addition of activators, SEB and TSST-1 (20 ng/mL final concentration each). Cells were incubated for 90 h. Then, Alamar Blue (20 uL/well) (Invitrogen, Cat DAL1100) was added for 6 h, and the plates were read with a fluorescence microplate reader at 546/580 nm (excitation/emission). For PBMC proliferation, cells were plated and activated as above but incubated for only 16 h prior to addition of Alamar Blue. Plates were read after 6 h.

Structure (SMILES)	outcome	AC50
O=C(O)CCC(F)(F)C(F)(F)C(F)(F)C(F)(F)C(F)(F)F	inactive	
O=C(O)C(F)(F)OC(F)(F)C(F)(F)OC(F)(F)C(F)(F)OC(F)(F)C(F)(F)C(F)(F)C(F)(F)F		11 µM (active) and 13.4 µM (active)
CN(CCO)S(=O)(=O)C(F)(F)C(F)(F)C(F)(F)C(F)(F)C(F)(F)C(F)(F)C(F)(F)C(F)(F)F	inactive	
C=CC(=O)OCCC(F)(F)C(F)(F)C(F)(F)C(F)(F)C(F)(F)C(F)(F)C(F)(F)C(F)(F)F	inactive	
O=P(O)(O)CCC(F)(F)C(F)(F)C(F)(F)C(F)(F)C(F)(F)C(F)(F)F	inactive	
O=S(=O)(O)C(F)(F)C(F)(F)C(F)(F)C(F)(F)C(F)(F)C(F)(F)C(F)(F)C(F)(F)C(F)(F)C(F)(F)F	inactive	
O=P(O)(O)CCC(F)(F)C(F)(F)C(F)(F)C(F)(F)C(F)(F)C(F)(F)C(F)(F)C(F)(F)F	inactive	
O=C(CC(=O)C(F)(F)C(F)(F)C(F)(F)F)c1cccs1		43 µM (active) and 45 µM (active)
CN(Cc1cnc2nc(N)nc(N)c2n1)c1ccc(C(=O)N[C@@H](CCC(=O)O)C(=O)O)cc1	inactive	
OCC(F)(F)C(F)(F)C(F)(F)C(F)(F)C(F)(F)C(F)(F)C(F)(F)C(F)(F)C(F)(F)C(F)(F)C(F)(F)F	inactive	
O=C(O)CCC(F)(F)C(F)(F)C(F)(F)C(F)(F)C(F)(F)C(F)(F)F	inactive	
